Hits are enriched below; roughly 9.3% of the tested compounds scored in any of these assays.
ELG1 repair inh: ELG1-dependent DNA repair inhibition. HEK293T ELG1-luciferase reporter, luminescence, 16 h; DNA damage induced by 5-fluorouridine. Potency, µM (titrated, usually from 46.1 µM), inactives show top-dose activity change, negative = inhibition, actives largely listed as inhibitors. hit rate 2.3% among 330,000; further: on the % scale 0 is the no-effect control and ±100 the full control effect; nearly all actives have a fitted effect of over 55% in size
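In this reporter screen, reduction of luminescence relative to DMSO vehicle indicated activity. Compounds and 5-fluorouridine were added together to 2,000 cells per well, incubated for 16 hr at 37 °C, then developed with ONE-Glo.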
NPC1 prom act: activates the NPC1 promoter; Huh7 NPC1 promoter luciferase reporter, 24 h; Potency, µM (series often up to 9.22 µM), without a hit: at the highest dose activation, hits mostly activators; hit rate 2.4% among 320,000; further: % of control where 0% means no effect; nearly all actives have a fitted effect of over 60% in size
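Huh7 cells stably carrying NPC1 promoter–luciferase, plated in Opti-MEM with 10% FBS for 2 h, were exposed to compound in DMSO for 24 h at 37 °C; luciferase reagent was added for 10 min and luminescence read.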
SMN2 splice up: SMN2 splice variant enhancement; HEK293 SMN2-luciferase splicing reporter, luminescence, 30-36 h; Potency, µM (top dose mostly 46.1 µM), for inactives: at the highest dose activity change, positive = activation, actives largely listed as activators; hit rate 2.8% among 210,000; AID 1458; further: % of control where 0% means no effect; nearly all actives have a fitted effect of over 55% in size
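HEK293 cells carry an SMN2 minigene-luciferase reporter in which exon 7 inclusion puts luciferase in frame. Cells were seeded at 2000 cells/well, attached for 10-12 hours, then exposed to compounds for 30-36 hours at 37C before ONE-Glo luminescence.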
ELG1 genotox: genotoxicity induction in ELG1-luciferase HEK293T cells | HEK293T ELG1-luciferase reporter, luminescence, 16 h | Potency, µM (series often up to 46 µM), without a hit: at the highest dose activity change, positive = activation, usual class: activators | hit rate 1.3% among 330,000 | AID 504466; further: % of control where 0% means no effect; nearly all actives have a fitted effect of over 60% in size
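Step 1: seed 2,000 HEK293T ELG1-luciferase cells per well. Step 2: add compound or DMSO, incubate 16 hr at 37 °C. Step 3: ONE-Glo, 30 min at room temperature, read luminescence.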
FLuc counter: inhibits or activates purified firefly luciferase, miR-21 counter-screen; P08659; purified FLuc, Km substrates, luminescence inhibition; Potency, µM (top dose mostly 57.5 µM), for inactives: at the highest dose activity change, negative = inhibition, actives largely listed as inhibitors; hit rate 6.9% among 360,000;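 further: plate controls were vehicle for no effect and reference inhibitor for full effect; nearly all actives have a fitted effect of over 55% in size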
Target sequence (P08659 whole entry, looked up): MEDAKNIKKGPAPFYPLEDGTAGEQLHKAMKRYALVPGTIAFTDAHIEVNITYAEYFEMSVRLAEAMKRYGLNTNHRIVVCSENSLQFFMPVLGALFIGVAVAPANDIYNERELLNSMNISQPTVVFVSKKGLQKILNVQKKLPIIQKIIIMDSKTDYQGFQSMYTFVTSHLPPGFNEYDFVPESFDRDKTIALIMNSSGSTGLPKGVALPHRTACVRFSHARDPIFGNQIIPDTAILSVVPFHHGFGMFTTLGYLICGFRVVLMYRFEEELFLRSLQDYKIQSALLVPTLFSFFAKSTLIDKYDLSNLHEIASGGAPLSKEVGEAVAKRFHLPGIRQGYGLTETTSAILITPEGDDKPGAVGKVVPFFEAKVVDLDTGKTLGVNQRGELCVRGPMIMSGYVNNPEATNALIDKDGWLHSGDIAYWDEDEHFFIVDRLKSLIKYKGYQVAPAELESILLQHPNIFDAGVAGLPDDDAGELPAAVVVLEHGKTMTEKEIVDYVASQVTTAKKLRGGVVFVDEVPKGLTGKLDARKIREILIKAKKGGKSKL
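Purified P. pyralis luciferase (10nM final) with 10uM D-luciferin and 10uM ATP (Km levels) in 50mM Tris acetate pH 7.5, 10mM Mg acetate, 0.01% Tween-20, 0.05% BSA; qHTS 6-point titration, ~60 µM downward; luminescence read.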
Rab9 promoter act: Rab9 promoter activation | Huh7 Rab9 promoter-luciferase reporter, luminescence, 24 h | Potency, µM (titrated, usually from 9.22 µM), inactives show top-dose activation, negative = inhibition, usual class: activators | hit rate 2.8% among 320,000 | AID 485297; further: % of control where 0% means no effect; nearly all actives have a fitted effect of over 60% in size
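Luciferase signal after 10 min detection reagent at ambient indicates Rab9 promoter upregulation; stably transfected Huh7 cells were treated 24 h with compound in DMSO at 37 °C, 5% CO2.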
Active calls of the source: *; u = inconclusive; x = no result shown; [ ] = dose if it differs, or a comment. The call rests on the fitted dose curve; in most records, active means well fitted curve in the direction sought with a large enough effect; inconclusive means small, poorly fitted or top-dose-only effect, or another doubt; inactive means no such curve, though single readings can be large; an effect the other way counts as inactive or inconclusive. Potency means the concentration at half of the fitted maximal effect.

SMILES	ELG1 repair inh	NPC1 prom act	SMN2 splice up	ELG1 genotox	FLuc counter	Rab9 promoter act
CCCC(O)C(CC)CO (configuration not stated)	x	x	9%	x	x	x
CCN(CC)c1ccc(C(=O)NNC(=O)CN2C(=O)NC(C)(c3ccccc3)C2=O)cc1 (configuration not stated)	u	2%	x	8%	5.4µM*	-2%
CC(=O)Nc1ccc(NC(=O)/C=C/c2ccc3c(c2)OCO3)cc1	1%	13%	9%	9%	u	19%
Cc1ccc2nc(-c3ccc(NC(=O)CCS(=O)(=O)c4ccccc4)cc3)sc2c1	u	0.56µM*	x	u	11µM*	0.32µM*
CSc1cccc(NC(=O)Nc2ccccc2OCc2cc(=O)n3cc(C)ccc3n2)c1	x	x	x	x	3µM*	x
NC(=O)c1cc(-c2ccccc2)sc1NC(=O)CN1CCCCC1	u	0%	-3%	-5%	19µM*	-3%
CC(=O)c1cccc2c(O)c(C3=Nc4ccccc4C3=O)[nH]c12	u	2.8µM*	0.56µM*	u	3.4µM*	0.63µM*
Fc1ccccc1/C=N/Nc1ncnc2nc[nH]c12	u	29%	13µM*	21µM*	u	23%
CCNc1ncc2nc(CCc3ccccc3)c(=O)n(C)c2n1	x	x	13µM*	x	x	x
COc1nc(C)ccc1-c1noc(-c2ccco2)n1	u	1.4µM*	5.6µM*	u	3.8µM*	1.3µM*
Cn1c(SCC(=O)NCCN2C(=O)CSC2=O)nnc1-c1ccccc1	5%	1%	-16%	-2%	-2%	0%
COc1ccc(NCC(=O)N/N=C/C=C/c2ccccc2[N+](=O)[O-])cc1	-2%	-3%	12%	-5%	-17%	-2%
CCn1c(SCC(=O)Nc2ccc3c(c2)OCCO3)nnc1-c1cccs1	0%	-1%	-2%	2%	11µM*	13%
COC(=O)c1cc(NC(=O)c2cc(-c3ccc(C(F)(F)F)cc3)oc2C(F)(F)F)ccc1N1CCOCC1	u	-6%	x	-11%	1%	-12%
COc1ccc(-c2noc(COc3ccccc3OC)n2)cc1OC	-14%	13%	12%	u	u	3%
O=C(CN1C(=O)NC2(CCCCCCC2)C1=O)Nc1ccc(Br)cc1Br	-12%	-7%	x	-1%	1%	2%
COc1ccc(/C=C/C(=O)NC(=S)Nc2ccc(S(=O)(=O)Nc3ccc(OC)nn3)cc2)cc1	9%	-11%	7%[1.84 µM]	-4%	u	0%
Nc1nc(CSC(=S)N2CCCCC2)nc(Nc2ccccc2)n1	u	29%	u	u	27µM*	u
COc1ccc(OC)c(-c2noc(N3CCN(c4cccc(C)c4C)CC3)n2)c1	x	x	x	x	-14%	x
O=C(/C=C/c1ccccc1F)c1ccoc1	7%	-4%	1%	-1%	12µM*	4%
Cc1ccc(OCc2nc(-c3ccccc3)no2)cc1	u	u	x	u	7.6µM*	4µM*
OC1CCC(NC(=S)Nc2ccc(SC(F)F)cc2)CC1 (configuration not stated)	u	u	16µM*	u	21µM*	u
CC(=O)Nc1ccc2nc3c(=O)n(C)c(=O)n(C)c3nc2c1	0%	-1%	x	0%	-1%	1%
CC#CCOC(=O)c1c(C)nc2sc3c(c2c1N)CCC(O)C3 (configuration not stated)	-11%	-10%[46.1 µM]	-59%	16µM*	u	-24%[46.1 µM]
COC(=O)c1ccc2c(c1)SC1=C(CCCC1=O)N2	u	20%	-18%	21µM*	19µM*	-2%[1.84 µM]
SMILES	ELG1 repair inh	NPC1 prom act	SMN2 splice up	ELG1 genotox	FLuc counter	Rab9 promoter act
Cc1ccc(C2C=NN(c3ccccc3)C2=O)cc1 (configuration not stated)	u	16%	x	u	12µM*	u
C[n+]1ccc(/C=C/c2ccccc2O)c2ccccc21	u	-6%	-38%	-12%	-15%	-6%
O=C(NNC(=O)c1ccccc1-c1ccccc1C(=O)O)c1cccc([N+](=O)[O-])c1	0%	-1%	10%	3%	0%	-6%
CCc1ccc2[nH]c(=O)c(CN(Cc3ccccc3OC)Cc3nnnn3Cc3ccco3)cc2c1	10µM*	-2%	12%	-12%	5%	-5%
COc1ccc(-c2csc(-n3cccn3)n2)cc1	u	2.5µM*	x	u	3.8µM*	1.4µM*
COc1ccc2nc(NC(=O)CCc3ccc(OC)c(OC)c3)sc2c1	-5%	2%	12%	10%	-9%	10%
CCOc1ccc(-c2nn(CC(=O)NC3CCCC3)c3c2cnc2ccc(C)cc23)cc1	x	x	x	x	3%	x
N#C/C(=C\c1ccc(N2CCOCC2)o1)C(=O)Nc1ccc(O)cc1	u	22%	16µM*	u	5.4µM*	25%
Cc1ccc(Nc2nc(N3CCN(C)CC3)nc(N)c2[N+](=O)[O-])cc1C	8.2µM*	0%	-19%	6%	1%	1%
CC(=O)Nc1ccc(S(=O)(=O)Oc2cccc(N3C(=O)C4CC=CCC4C3=O)c2)cc1 (configuration not stated)	23µM*	0%	-6%	2%	1%	0%
CCOC(=O)CC1CCCCN1C(=O)CCCn1nnnc1CN1CCC(C)CC1 (configuration not stated)	7%	2%	x	-1%	4%	4%
N=C1S/C(=C\c2cn[nH]c2-c2ccc(F)cc2)C(=O)N1c1ccccc1F	u	3.2µM*	13µM*	10%	u	4µM*
Cn1c(N/N=C/c2c[nH]c3ccccc23)nc2ccccc21	u	u	-109%	7%	1.5µM*	u
COC(=O)/C=C/c1cccc([C@H]2[C@@H]3C=CC[C@@H](C)[C@@H]3C(=O)N2Cc2ccccc2)c1	4%	x	x	1%	x	x
Cc1ccc2oc(-c3ccc(C)c(NC(=O)C(C)(C)Oc4ccc(Cl)cc4)c3)nc2c1	x	x	u	x	3.8µM*	x
Cc1cccc(N2CCN(CCCNC(=O)C3CCCN(c4ncnc5c4nc4n5CCCCC4)C3)CC2C)c1 (configuration not stated)	12µM*	-8%	x	-16%	-4%	-13%
Cc1ccc(NC(=O)c2c(NC(=O)c3ccc(F)cc3)sc3c2CCCC3)cc1C	x	x	2%	x	u	x
Nc1[nH]nc2nc(N3CCCC3)nc(-c3ccccc3)c12	-1%	5%	-5%	3%	2%	-1%
COc1ccc(CCN2C(=NC(=O)CCC(=O)O)SC3CS(=O)(=O)CC32)cc1OC (configuration not stated)	28%	-1%	11%	-3%	27µM*	7%
Cc1ccc(-n2ncc(C(=O)NCc3ccco3)c2C2CCN(C(=O)OC(C)(C)C)CC2)c(C)c1	x	x	x	x	3%	x
Cc1cc(NC(=O)C(C)SCC(=O)Nc2ccccc2OC(F)F)no1 (configuration not stated)	-12%	11%	x	-1%	-1%	-6%

Screening data as filed in PubChem.
